# Assay outcomes deposited in PubChem BioAssay by National Center for Advancing Translational Sciences (NCATS).
# Pf Dd2 growth = Plasmodium falciparum Dd2 growth inhibition. AID 1347417. P. falciparum Dd2 growth, SYBR Green, 72 h. Potency, µM (top dose mostly 28.9 µM), hits mostly inhibitors. 120,000 tested, 4.3% active; active = well fitted inhibition curve with a large enough effect; note: nearly all actives have a fitted effect of over 65% in size
#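 Infected erythrocytes (Dd2, 0.3% parasitemia, 2.5% hematocrit final) are added to compound in RPMI-1640/Albumax II medium, grown 72 h at 37C in low oxygen, then lysed with saponin/Triton-X containing SYBR Green and read by fluorescence.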
# A number is an active result; 0 = inactive. Shown is part of a subset that was picked to be rich in hits.
SMILES,Pf Dd2 growth
COCC1CCN(Cc2cc3ccc(OC)cc3nc2-c2cccc(C)c2)C1 (centres undefined),11µM
CCS(=O)(=O)N1CCCC(Cc2ncc(C)n2C(C)C)C1 (centres undefined),0
O=C(N[C@H]1CCOC[C@H]1C1CCOCC1)c1cnc(CN2CCCC2)s1,0
COc1ccc(C(=O)N2CCC(Cn3c(C)cnc3C3CCC3)CC2)c(OC)c1,0
Cc1ccn2c(C(=O)NCC3CCN(c4cnn(C)c(=O)c4)C3)nnc2n1 (centres undefined),0
CC(C)n1nc(OC(C)(C)C(=O)NCCc2ccccn2)c2cc(CN3CCOCC3)ccc21,0
O=C(NCCCc1ccccc1)c1nnn2c1COC(c1ccc(Br)cc1)C2 (centres undefined),0
C=CCNC(=O)c1ccc2cncn2c1,0
Cc1ccc(NC(=O)c2cc3nc(-c4ccccc4)cc(-c4ccccc4)n3n2)cc1,0
O=C(Nc1ccc([C@H]2OCC(=O)N(CC3CCCCC3)[C@@H]2CO)cc1)c1ccccn1,11µM
O=C(NCc1ccccc1)C1CCC(=O)N1C1CCN(C(=O)c2ccc3c(c2)OCO3)CC1 (centres undefined),0
Cc1nc(CC2CCN(C(=O)c3ccccc3)CC2)n[nH]1,0
CCc1nc(CN(C)C(=O)C2C3C(=O)N(c4ccc(F)cc4)C[C@@]34C=C[C@@H]2O4)no1 (some centres undefined),0
CCc1noc(Cc2c(C)nn(-c3ccccc3)c2C)n1,0
O=C1COCC2(CN1Cc1ccc(F)cc1Cl)CN(c1ccc(C(F)(F)F)cn1)C2,0
COc1ccc(OC)c(CN2CCOc3ccc(C(=O)NCc4ccc(C)cc4)cc3C2)c1,0
COc1ccc(S(=O)(=O)N2CCCC(Cc3noc(-c4ccccc4)n3)C2)cc1 (centres undefined),4.5µM
COc1ccccc1NC(=O)CN1C(=O)CSc2ccc(S(=O)(=O)N3CCCC3)cc21,0
Cc1cccc(S(=O)(=O)c2cn(C)c3cc(N4CCCCCC4)c(F)cc3c2=O)c1,0
COc1ccc(CC(=O)N2Cc3ccccc3CC23CCCN(C(=O)CN)C3)cc1 (centres undefined),0
CCc1ccc(Nc2ncnc3sc4c(c23)CCCC4)cc1,0
O=C(NCCc1noc(-c2ccccc2)n1)c1ccoc1,0
CCC(=O)Oc1c(Sc2ccc(Cl)cc2)c(C)nn1-c1ccccc1,0
Cc1c(-c2ccc(Cl)cc2)c(=O)oc2c(CN3CCOCC3)c(O)ccc12,5.62µM
Cc1ccc(C(=O)N2CCC3(CC2)N=C(c2ccccc2)NO3)cc1,0
SMILES,Pf Dd2 growth
COc1cccc(-c2nc(-c3nnn4c3COC(c3ccc(C)cc3)C4)no2)c1 (centres undefined),0
COc1ccc(N2C(=O)CCSC23C(=O)N(Cc2ccc(F)cc2)c2ccccc23)cc1Cl (centres undefined),11µM
CNC(=O)[C@@H]1CN(C(=O)CCc2ccccc2)C[C@H]1COC,0
CC(C)(C)NC(=O)N1CCCC1c1noc(COc2ccc(F)cc2)n1 (centres undefined),0
O=C1NC2(CCCN(Cc3cccnc3)C2)Oc2ccccc21 (centres undefined),0
CCOc1ccccc1C1NC(=O)N(CC(=O)Nc2cc(F)ccc2F)C2=C1C(=O)OC2 (centres undefined),0
CCn1c(CC2CCNCC2)nn(Cc2cc(C3CCCCC3)no2)c1=O,0
Cc1ccc(NC(=O)Cn2c(-c3cccc(Cl)c3)nc(C)c(CCO)c2=O)cc1,0
COc1ccc(C(=O)NCC(=O)N2CCCCCCNC(=O)CC2c2ccccc2)cc1F (centres undefined),0
Cc1nc(-n2nc(C)c(Cc3ccc4c(c3)OCO4)c2C)sc1C(=O)Nc1ccc(Cl)cc1,0
COc1ccc(N2CCN(C(=O)CSc3n[nH]c(-c4ccccc4Cl)n3)CC2)cc1,0
COC[C@H]1CCCN1C(=O)CC[C@@H]1CNC(=O)[C@@H]2C[C@H](NCc3ccc(N(C)C)cc3)CN12,0
Cc1occc1C(=O)N1CCC(CCC(=O)N2CCN(c3ccccc3)CC2)CC1,0
CC(C)N1C[C@H](O)C[C@H]1c1nnc2n1CCN(C(=O)c1ccc(Cn3ccnc3)o1)CC2,0
Cc1nn2c(c1-c1ccccc1Oc1ccccc1)N(CC1CC1)CCC2,0
Cc1csc(NC(=O)c2nc(C(O)c3ccccc3)oc2C)n1 (centres undefined),0
COC(=O)N1CCC2(C1)N=C(c1ccccn1)C(=O)N2 (centres undefined),0
CCOc1cc(C(=O)Nc2ccc3nc(N4CCN(C)CC4)cc(C)c3c2)cc(OCC)c1OCC,3.2µM
CN1CCC(NC(=O)Cc2c[nH]c3ncc(-c4ccccc4)cc23)CC1,0
CCc1ccc2nc(N3CCC(C(=O)NCCC(C)C)CC3)sc2c1,0
CCN(CC)CCNC(=O)Nc1ccc2c(c1)N(Cc1ccccc1)C(=O)c1ccccc1S2,4µM
Cc1ccnc(N2CC3CCC(C2)N3CC(F)(F)F)c1[N+](=O)[O-],0
Cc1ccc(Cn2cc(S(=O)(=O)c3cccc(Cl)c3)c(=O)c3cc(F)c(N4CCOCC4)cc32)cc1,0
CC(=O)Nc1ccc(-c2ccc(=O)n3c2[C@@H]2C[C@@H](CN(C(=O)COc4ccccc4)C2)C3)cc1,0
COC(=O)C1CCN(C(=O)CC(c2ccccc2)c2ccccc2Cl)CC1 (centres undefined),0
SMILES,Pf Dd2 growth
Clc1ccccc1C1Cn2cnc(-c3nc(-c4cccnc4)no3)c2CO1 (centres undefined),4.47µM
CCCCNCc1ccc(OCC(O)CN2CCSCC2)c(OC)c1 (centres undefined),0
CCOC(=O)c1ccc(NC(=O)CCCc2nc(-c3cc(OC)c(OC)c(OC)c3)no2)cc1,13µM
COC(=O)[C@@H]1Cc2ncn(C(C)C)c2CN1S(=O)(=O)c1ccc(C#N)cc1,0
Cc1nnsc1C(=O)N[C@H]1CCN(C(=O)c2ccco2)[C@H](C(=O)N[C@H](Cc2c[nH]c3ccccc23)C(N)=O)C1,0
Cc1ccc(C)c(NC(=O)Cn2cc(C(=O)c3ccc(Cl)cc3)c(=O)c3ccc(C)nc32)c1,0
CC1=C[C@@H](CNC(=O)C(C)(C)C)[C@H](C(C)C)C[C@H]1Cc1nnc(-c2ccccc2F)o1,0
Cc1ncoc1C(=O)N1CCC(C(=O)N2CCCCCCNC(=O)CC2)CC1,0
CCOc1ccc(NC(=O)c2cn(C)c(=O)c3cc(OC)c(OC)cc23)cc1,0
CNC(=O)[C@@H]1C[C@@H](O)CN1C1CCN(C(=O)Cn2c(=O)oc3ccccc32)CC1,0
COc1ccc(C(=O)Nc2cccc(-c3nnc4n3CCCC4)c2)cc1OC,5µM
CNC(=O)[C@@H]1CN(C(=O)c2ccc3c(c2)OCO3)C[C@H]1c1n[nH]c(C)n1,0
CN(C1CCCCC1)S(=O)(=O)c1ccc2c(c1)c(=O)c(C(=O)N1CCN(c3ccccc3F)CC1)cn2C,0.89µM
COCC(=O)NC[C@H]1O[C@@H](CO)[C@@H](O)[C@H]1N1CCN(c2ccccc2OC)CC1,0
Cc1ccc(-c2nc3cccnc3s2)cc1NC(=O)C(C)C,0
COc1cc2c(C(=O)N3CCN(c4ccc(C)cc4)C(C)C3)cn(CC(C)C)c(=O)c2cc1OC (centres undefined),8.91µM
